Experimental data as given in PubChem BioAssay (NCATS).
Records with an inconclusive call do not appear. Unmarked numbers belong to inactive results. Calls of active or inactive are those of the source. Calls come from the whole dose curve.

Experiment: Primary qHTS for inhibitors of SARS-S pseudo-typed particle cell entry (AID 1479145); note: nearly all actives have a fitted effect of over 45% in size
Conditions: SARS-S pseudotyped particle cell entry, luciferase reporter; series mostly up to 57.1 µM; activity change, negative = inhibition: at the top concentration
% is set by controls: 0 for no effect and ±100 for the full control effect.

Question: With `CCC(C)C(NC(=O)C(Cc1ccc(O)cc1)NC(=O)C(NC(=O)C(CCCN=C(N)N)NC(=O)C(N)CC(=O)O)C(C)C)C(=O)NC(Cc1cnc[nH]1)C(=O)N1CCCC1C(=O)NC(Cc1ccccc1)C(=O)O` (stereo unspecified) as the molecule, how does the “activity change, negative = inhibition” value read?
Answer: -6.52%

Question: Which “activity change, negative = inhibition” value does the source give for `O=C(O)CCSC[C@H]1O[C@@H]2O[C@H]3[C@H](O)[C@@H](O)[C@@H](O[C@H]4[C@H](O)[C@@H](O)[C@@H](O[C@H]5[C@H](O)[C@@H](O)[C@@H](O[C@H]6[C@H](O)[C@@H](O)[C@@H](O[C@H]7[C@H](O)[C@@H](O)[C@@H](O[C@H]8[C@H](O)[C@@H](O)[C@@H](O[C@H]9[C@H](O)[C@@H](O)[C@@H](O[C@H]1[C@H](O)[C@H]2O)O[C@@H]9CSCCC(=O)O)O[C@@H]8CSCCC(=O)O)O[C@@H]7CSCCC(=O)O)O[C@@H]6CSCCC(=O)O)O[C@@H]5CSCCC(=O)O)O[C@@H]4CSCCC(=O)O)O[C@@H]3CSCCC(=O)O` here?
Answer: -29%

Question: For `NC(=O)c1nc(F)c[nH]c1=O`, which “activity change, negative = inhibition” value is on record?
Answer: -11.8%

Question: With `O=S(=O)(O)CC(S)CS` (stereo unspecified) as the molecule, how does the “activity change, negative = inhibition” value read?
Answer: -1.82%

Question: Which “outcome” value does the source give for `COc1ccc2c(O[C@H]3CC4C(=O)N(C)CCCC/C=C\[C@@H]5C[C@@]5(C(=O)NS(=O)(=O)C5CC5)NC(=O)[C@@H]4C3)cc(-c3nc(C(C)C)cs3)nc2c1C` (stereo partly specified) here?
Answer: inactive

Question: For `NC(Cc1cc(I)c(Oc2cc(I)c(O)c(I)c2)c(I)c1)C(=O)O` (stereo unspecified), which “activity change, negative = inhibition” value is on record?
Answer: -9.72% [at 26.4 µM]

Question: Which “activity change, negative = inhibition” value does the source give for `CCN1CCCC1CNC(=O)c1cc(S(=O)(=O)CC)ccc1OC` (stereo unspecified) here?
Answer: -4.94%

Question: With `CN(CC(O)CO)C(=O)c1c(I)c(NC(=O)C(CO)CO)c(I)c(C(=O)N(C)CC(O)CO)c1I` (stereo unspecified) as the molecule, how does the “activity change, negative = inhibition” value read?
Answer: -2.55%

Question: With `CC1(C)S[C@@H]2[C@H](NC(=O)C(C(=O)O)c3ccsc3)C(=O)N2[C@H]1C(=O)O` (stereo partly specified) as the molecule, how does the “outcome” value read?
Answer: inactive

Question: With `CC(C)C(=O)OCC(=O)[C@@]12OC(C3CCCCC3)O[C@@H]1C[C@H]1[C@@H]3CCC4=CC(=O)C=C[C@]4(C)[C@H]3[C@@H](O)C[C@@]12C` (stereo partly specified) as the molecule, how does the “outcome” value read?
Answer: inactive

Question: For `CC1=C(C(=O)OCCN(Cc2ccccc2)c2ccccc2)C(c2cccc([N+](=O)[O-])c2)C(P2(=O)OCC(C)(C)CO2)=C(C)N1` (stereo unspecified), which “outcome” value is on record?
Answer: inactive

Question: Which “activity change, negative = inhibition” value does the source give for `CC[C@H]1[C@@H](O)[C@@H]2[C@H](CC[C@]3(C)[C@@H]([C@H](C)CCC(=O)O)CC[C@@H]23)[C@@]2(C)CC[C@@H](O)C[C@@H]12` here?
Answer: -13.7%

Question: With `CCCC(=O)O[C@]1(C(=O)COC(=O)CC)[C@@H](C)C[C@H]2[C@@H]3CCC4=CC(=O)C=C[C@]4(C)[C@@]3(F)[C@@H](O)C[C@@]21C` as the molecule, how does the “outcome” value read?
Answer: inactive

Question: With `OC[C@H]1O[C@@H](OC[C@H]2O[C@@H](O[C@@H]3[C@@H](O)[C@H](O)O[C@H](CO)[C@H]3O)[C@H](O)[C@@H](O[C@@H]3O[C@H](CO)[C@@H](O)[C@H](O)[C@H]3O)[C@@H]2O)[C@H](O)[C@@H](O)[C@@H]1O` as the molecule, how does the “outcome” value read?
Answer: inactive

Question: With `CC(C)[C@H]1CC[C@H](C)C[C@H]1O` as the molecule, how does the “activity change, negative = inhibition” value read?
Answer: -14.1%

Question: Which “activity change, negative = inhibition” value does the source give for `CCC1(C)OC(=O)N(C)C1=O` (stereo unspecified) here?
Answer: -34.3%

Question: For `OC[C@H]1O[C@@H](OCCc2ccc(O)cc2)[C@H](O)[C@@H](O)[C@@H]1O`, which “activity change, negative = inhibition” value is on record?
Answer: -7.8%

Question: Which “activity change, negative = inhibition” value does the source give for `CCCCC[C@H](O)/C=C/[C@@H]1[C@@H](C/C=C/CCCC(=O)O)[C@@H](O)C[C@H]1O` here?
Answer: -21.3%

Question: Which “activity change, negative = inhibition” value does the source give for `CCCc1ccc(C(=O)O)cc1` here?
Answer: -18.9%

Question: For `C[C@]12C=CC(=O)C=C1CCC1C2[C@@H](O)C[C@@]2(C)C1CC[C@]2(O)C(=O)COC(=O)CCC(=O)O` (stereo partly specified), which “outcome” value is on record?
Answer: inactive

Question: Which “outcome” value does the source give for `Cc1cc(Nc2ccccc2C(=O)O)ccc1Cl` here?
Answer: inactive

Question: For `C[C@@H]1CCC[C@H](C)N1NC(=O)c1ccc(Cl)c(S(N)(=O)=O)c1`, which “activity change, negative = inhibition” value is on record?
Answer: -18.5%

Question: With `CN(C)CC(=O)O` as the molecule, how does the “activity change, negative = inhibition” value read?
Answer: -12.8%

Question: Which “activity change, negative = inhibition” value does the source give for `C[C@H]1O[C@]2(CS1)CN1CCC2CC1` here?
Answer: -1.9%

Question: Which “activity change, negative = inhibition” value does the source give for `CCCC(=O)Nc1ncnc2c1ncn2C1O[C@@H]2COP(=O)(O)O[C@H]2[C@H]1OC(=O)CCC` (stereo partly specified) here?
Answer: -37.3%

Question: For `CNC(=O)c1c(I)c(C(=O)NCC(=O)Nc2c(I)c(C(=O)O)c(I)c(C(=O)NCCO)c2I)c(I)c(N(C)C(C)=O)c1I`, which “outcome” value is on record?
Answer: inactive

Question: With `O=C(O)CSc1nnc(Br)n1-c1ccc(C2CC2)c2ccccc12` as the molecule, how does the “activity change, negative = inhibition” value read?
Answer: -3.95%

Question: For `NC(=O)[C@H]1O[C@@H](O)[C@H](O)[C@@H](O)[C@@H]1O`, which “activity change, negative = inhibition” value is on record?
Answer: -19.1% [at 171 µM]

Question: With `CCCCCCCCCCCCCCCCCCCCCCCCCCCCO` as the molecule, how does the activity change, negative = inhibition read?
Answer: -10.7% [at 0.573 µM]

Question: Which “activity change, negative = inhibition” value does the source give for `O=C(N[C@H]1CCS[C@H]2CCC[C@@H](C(=O)O)N2C1=O)[C@@H](S)Cc1ccccc1` here?
Answer: -22.1%

Question: With `O=C(O)C1=C(CSc2nnnn2CS(=O)(=O)O)CS[C@@H]2[C@@H](NC(=O)[C@H](O)c3ccccc3)C(=O)N12` as the molecule, how does the “outcome” value read?
Answer: inactive
